The nature of assay [1]: qHTS assay to identify small molecule agonists of the TGF-beta/Smad signaling pathway (AID 1346859; active = well fitted activation curve with a large enough effect in the signal ratio in the repeat runs, not every such curve was filed as active; the % refers to the signal ratio; note: series mostly up to about 77 µM). Put shortly:
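Each well held 4,000 SBE-bla HEK 293T cells incubated overnight before compound addition; 5 hr later the cleavable FRET substrate went on for 2 hr at room temperature, and fluorescence was read at two emissions.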

Assay [2] has as its target Thyrotropin-releasing hormone receptor (Homo sapiens) (UniProt P34981). Nature of the assay: qHTS assay to identify small molecule antagonists of the thyrotropin-releasing hormone receptor (TRHR) signaling pathway (AID 1346877; active = well fitted inhibition curve with a large enough effect in the repeat runs, not every such curve was filed as active; note: series mostly up to about 51 µM). Put shortly: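 Following an 18 h incubation at 37 °C and a 2 h calcium dye load, TRHR-HEK293 cells were exposed to compound (5 min, room temperature) and challenged with TRH, 1 nM final.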

Assay [3] shares this target. Description: qHTS assay to identify small molecule agonists of the thyrotropin-releasing hormone receptor (TRHR) signaling pathway (AID 1346891; calls by dose curve; note: series mostly up to about 58 µM). Put shortly: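 Screening of agonists relied on calcium signalling in HEK293 cells expressing human TRHR: dye loading 2 h at 37 °C preceded compound addition and a 3-min fluorescence time course.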
Assay [4] in a line: Human pregnane X receptor (PXR) small molecule agonists, qHTS cell viability counter screen (AID 1346977). Note: nearly all actives have a fitted effect of over 50% in size. Put shortly: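 Tox21 qHTS format; PXR-Luc HepG2, 2,000/well, charcoal-stripped FBS 5%. Cpd exposure 24hr. Read: CellTiter-Fluor fluorescence, multiplexed with luciferase.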
For orientation: qHTS replaces the single test concentration by a dilution series.

Assay [5] can be described thus: Caspase-3/7 induction in HepG2 cells by small molecules, qHTS assay (AID 1346978). Note: nearly all actives have a fitted effect of over 15% in size. The method, boiled down:
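Caspase-3/7 induction was measured by Caspase-Glo 3/7 luminescence (30 min, room temperature) after a 17 hr compound exposure of wild-type HepG2 cells seeded at 2,000 per well and pre-incubated 5 hr.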

The nature of assay [6]: Caspase-3/7 induction in CHO-K1 cells by small molecules, qHTS cell viability counter screen (AID 1346979). Note: nearly all actives have a fitted effect of over 35% in size. The method, boiled down: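 CellTiter-Fluor viability check, qHTS format: wild-type CHO-K1, 16hr compound treatment, 1hr reagent incubation, fluorescence read.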
Assay [7] in a line: Caspase-3/7 induction in CHO-K1 cells by small molecules, qHTS assay (AID 1346980). Note: nearly all actives have a fitted effect of over 15% in size. Put shortly: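 Luminescent Caspase-Glo 3/7 read (30min, room temperature) quantified apoptosis induction. Cells were wild-type CHO-K1, treated with compound for 17hr at 37 C and 5% CO2.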
Assay [8] is described as follows: Caspase-3/7 induction in HepG2 cells by small molecules, qHTS cell viability counter screen (AID 1346981). Note: series mostly up to about 92 µM; nearly all actives have a fitted effect of over 30% in size. Put shortly: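 Viability determined by CellTiter-Fluor fluorescence in HepG2 wells also used for the luminescent Caspase-Glo 3/7 read. Compounds were present for 16 hr at 37 C, 5% CO2 before reagent addition.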
Assay [9] concerns the target Nuclear receptor subfamily 1 group I member 2 (Homo sapiens) (UniProt O75469). Nature of the assay: Human pregnane X receptor (PXR) small molecule agonists, qHTS assay (AID 1346982). Note: nearly all actives have a fitted effect of over 35% in size. Note: potency is the fitted concentration of half-maximal effect. Put shortly:
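Compound-induced hPXR transactivation of a CYP3A4 luciferase reporter was scored in HepG2 PXR-Luc cells over 24 hr at 37 C, 5% CO2, by luminescence.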

Assay [10] deals with Nuclear receptor subfamily 1 group I member 2 (Rattus norvegicus) (UniProt Q9R1A7). Nature of the assay: Rat pregnane X receptor (rPXR) activation by small molecules, qHTS assay (AID 1346983). Note: nearly all actives have a fitted effect of over 20% in size. Note: potency is the fitted concentration of half-maximal effect. The following applies: rPXR luciferase reporter cells, One-Glo luminescence, 24 h; max activation: active compounds read high. The method, boiled down: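 Luminescent readout (One-Glo luciferase, 30 min room temperature) followed 24 hr compound treatment at 37 C of rPXR cells plated 2,000 per well and preincubated 5hr; qHTS format with compounds delivered in DMSO.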
Sequence of Nuclear receptor subfamily 1 group I member 2 (Rattus norvegicus) (Q9R1A7 whole entry, looked up): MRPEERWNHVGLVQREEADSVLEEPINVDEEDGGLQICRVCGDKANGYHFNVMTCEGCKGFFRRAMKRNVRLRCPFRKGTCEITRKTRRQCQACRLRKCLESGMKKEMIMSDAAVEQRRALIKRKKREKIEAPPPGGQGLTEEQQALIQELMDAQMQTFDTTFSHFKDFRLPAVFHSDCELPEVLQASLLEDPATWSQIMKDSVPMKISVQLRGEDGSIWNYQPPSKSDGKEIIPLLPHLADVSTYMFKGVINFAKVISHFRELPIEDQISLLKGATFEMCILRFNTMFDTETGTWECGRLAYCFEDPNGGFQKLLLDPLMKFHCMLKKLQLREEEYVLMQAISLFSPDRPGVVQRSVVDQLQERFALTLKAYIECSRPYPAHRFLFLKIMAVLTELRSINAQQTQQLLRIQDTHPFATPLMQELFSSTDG

23 compounds from PubChem BioAssay (Tox21) can be followed below.

A number with no mark means an inactive call. Records with an inconclusive call do not appear. Active and inactive are the calls of the source. Unless noted, calls come from the whole dose curve; as a rule, active = well fitted curve in the direction sought with a large enough effect in the repeat runs; inconclusive = weak or mixed curves; inactive = no such curve, though single readings can be large; an effect the other way counts as inactive or inconclusive.
% is set by controls: 0 for no effect and ±100 for the full control effect.

Sequence of Thyrotropin-releasing hormone receptor (Homo sapiens) (P34981 whole entry, looked up): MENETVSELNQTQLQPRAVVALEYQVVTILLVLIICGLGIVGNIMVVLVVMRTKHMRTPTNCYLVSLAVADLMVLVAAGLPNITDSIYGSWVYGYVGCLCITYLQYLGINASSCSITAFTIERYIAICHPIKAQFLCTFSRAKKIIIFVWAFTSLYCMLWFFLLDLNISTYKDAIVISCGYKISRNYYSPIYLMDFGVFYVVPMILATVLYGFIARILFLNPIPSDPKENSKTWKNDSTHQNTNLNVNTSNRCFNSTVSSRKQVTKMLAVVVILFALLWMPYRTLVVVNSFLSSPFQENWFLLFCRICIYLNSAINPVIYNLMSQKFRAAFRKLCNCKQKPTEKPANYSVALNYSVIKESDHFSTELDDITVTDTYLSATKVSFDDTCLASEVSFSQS
Sequence of Nuclear receptor subfamily 1 group I member 2 (Homo sapiens) (O75469 whole entry, looked up): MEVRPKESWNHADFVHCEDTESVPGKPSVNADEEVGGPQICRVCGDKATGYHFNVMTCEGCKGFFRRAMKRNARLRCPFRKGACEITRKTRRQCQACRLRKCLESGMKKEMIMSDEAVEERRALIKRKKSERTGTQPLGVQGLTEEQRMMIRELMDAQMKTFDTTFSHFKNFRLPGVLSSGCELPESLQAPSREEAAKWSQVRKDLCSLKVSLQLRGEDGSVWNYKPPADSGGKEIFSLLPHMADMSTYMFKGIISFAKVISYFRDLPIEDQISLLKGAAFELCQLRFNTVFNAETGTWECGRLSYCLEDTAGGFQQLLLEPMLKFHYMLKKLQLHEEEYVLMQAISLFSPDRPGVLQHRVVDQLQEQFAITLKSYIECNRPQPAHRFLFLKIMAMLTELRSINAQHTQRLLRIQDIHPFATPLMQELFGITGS

`O=C(O)P(=O)(O)O`: the call in assay [1], in assay [2], in assay [4], in assay [5], in [7] and in [8] was inactive. The Potency result in [3], in assay [6] and in assay [9] was “inactive” each time. Also, the max activation in assay [10] was -4.52%.
Turning to `C[C@]12C=CC(=O)C=C1[C@@H](F)C[C@@H]1[C@@H]2[C@@H](O)C[C@@]2(C)[C@H]1CC[C@]2(O)C(=O)CO`, the result in assay [1], in assay [2], in assay [4], in [5], in [7] and in assay [8] was inactive. For the same compound, the Potency entry in assay [3], in [6] and in [9] was “inactive” each time. In addition, the Potency in assay [10] is 12.6 µM (active).
Consider `CC(C)(C)NCC(O)COc1cccc2c1CCC(=O)N2` (configuration not stated), for which the compound was called inactive in assay [1], in assay [2], in assay [4], in assay [5], in assay [7] and in assay [8]. Further, the Potency result in [3] and in assay [6] was “inactive” each time. Further, in [10], the max activation is -2.26%.
As to `O=C[C@@H](O)[C@H](O)[C@H](O)CO`, the compound was called inactive in assay [1], in assay [2], in assay [4], in assay [5], in [7] and in assay [8]. Further, the Potency result in assay [3] and in assay [9] was “inactive” throughout.
As to `CCCC(=O)C(CC)Sc1ccoc1C` (configuration not stated), the compound was classed as inactive in assay [1], in assay [2], in assay [4], in assay [5] and in assay [7]. For the same compound, the Potency entry in [3], in assay [6] and in [9] was “inactive” each time.
For `COc1cnc(NS(=O)(=O)c2ccc(N)cc2)nc1`, the compound was called inactive in assay [1], in assay [2], in assay [4], in assay [5], in [7] and in assay [8]. The Potency entry in assay [3], in assay [6] and in assay [9] was “inactive” throughout. Moreover, the max activation in assay [10] is -1.37%.
`C[C@@H]1CC[C@@]2(OC1)O[C@H]1C[C@H]3[C@@H]4CC[C@H]5C[C@@H](O)CC[C@]5(C)[C@H]4CC(=O)[C@]3(C)[C@H]1[C@@H]2C`: the activation was -4.07% [at 6.97 µM] in [1], -0.339% [at 5.23 µM] in assay [3] and -7.1% [at 8.39 µM] in assay [9]. The activity, negative = inhibition in assay [2] is 1.5% [at 4.65 µM]. For the same compound, the activity change, negative = cytotoxicity in assay [4] is 11.4% [at 8.39 µM]; in assay [6], 2.81% [at 8.39 µM]; in [8], 6.1% [at 8.39 µM]. In addition, the caspase activation in assay [5] is 0.244% [at 8.39 µM]. Also, the caspase-3/7 activation in [7] was -0.713% [at 8.39 µM]. The max activation in assay [10] was -0.0535%.
For the compound `O=C(OOC(=O)c1ccccc1)c1ccccc1`, the outcome in assay [1], in assay [2], in assay [4], in assay [5], in [7] and in assay [8] was inactive. For the same compound, the Potency entry in assay [3], in assay [6] and in assay [9] was “inactive” each time. Besides, the max activation in assay [10] was -2.52%.
As to `CCCCCCCCCCCCCC(=O)OCC`, the compound was classed as inactive in [1], in assay [2], in [4], in assay [5] and in assay [7]. In addition, the Potency result in assay [3], in assay [6] and in [9] was “inactive” in each case.
With `CCCCCCC(O)CO` (configuration not stated), the outcome in [1], in assay [2], in assay [4], in assay [5], in assay [7] and in assay [8] was inactive. In addition, the Potency result in assay [3] and in assay [9] was “inactive” throughout.
With `CCCCc1ccc(Cl)cc1`, the result in [1], in [2], in assay [4], in assay [5] and in assay [7] was inactive. For the same compound, the Potency result in assay [3], in [6] and in assay [9] was “inactive” in each case.
As to `Cc1ccc(S(=O)(=O)NC(=O)NN2CC3CCCC3C2)cc1` (configuration not stated), the compound was called inactive in [1], in [2], in assay [4], in assay [5], in assay [7] and in assay [8]. For the same compound, the Potency entry in assay [3], in assay [6] and in assay [9] was “inactive” throughout. For the same compound, the max activation in assay [10] is 1.11%.
As for `NCC1CCC(C(=O)Oc2ccc(CCC(=O)O)cc2)CC1` (configuration not stated), the result in assay [1], in assay [2], in assay [4], in assay [5], in assay [7] and in assay [8] was inactive. Moreover, the Potency result in assay [3], in assay [6] and in assay [9] was “inactive” each time. Further, in assay [10], the max activation was -5.61%.
As for `CCCCCC(CC)OC(=O)CCCOc1ccc(Cl)cc1Cl` (configuration not stated), the compound was called inactive in [1], in assay [2], in assay [4], in assay [5] and in assay [7]. Besides, the Potency entry in [3], in [6] and in assay [9] was “inactive” each time.
As for `CCN(CC)CC(=O)Oc1ccc(NC(C)=O)cc1`, the result in assay [1], in [2], in [4], in assay [5], in [7] and in assay [8] was inactive. The Potency entry in [3] and in [9] was “inactive” each time.
For `C/C=C/C(=O)CCCC`, the outcome in assay [1], in [2], in assay [4], in assay [5], in assay [7] and in assay [8] was inactive. The Potency result in [3] and in [9] was “inactive” throughout.
For the compound `CNCCc1ccccn1`, the call in [1], in [2], in assay [4], in [5], in assay [7] and in assay [8] was inactive. Also, the Potency result in assay [3], in assay [6] and in [9] was “inactive” throughout. Further, the max activation in assay [10] is -1.65%.
Regarding `CCCC(=O)OC`, the compound was classed as inactive in assay [1], in [2], in [4], in assay [5], in assay [7] and in [8]. Also, the Potency result in assay [3] and in assay [9] was “inactive” each time.
With `CC[C@@]1(c2ccccc2)NC(=O)N(C)C1=O`, the compound was called inactive in assay [1], in [2], in assay [4], in [5], in assay [7] and in [8]. Also, the Potency entry in assay [3], in [6] and in assay [9] was “inactive” in each case. Also, in assay [10], the max activation is -0.191%.
As to `CC(=O)c1ccc(O)c(C(N)=O)c1`, the call in assay [1], in assay [2], in assay [4], in assay [5], in [7] and in [8] was inactive. Besides, the Potency result in assay [3] and in assay [9] was “inactive” each time.
As for `CC(C)OC(=O)C(C(=O)OC(C)C)=C1SC=CS1`, the compound was called inactive in [1], in assay [2], in assay [4], in assay [5], in [7] and in assay [8]. Moreover, the Potency entry in assay [3] and in [6] was “inactive” throughout. Also, the Potency in assay [9] was 26.6 µM (active). Further, the max activation in assay [10] is 6.37%.
For the compound `CCCCCCCCOCCC#N`, the compound was classed as inactive in [1], in assay [2], in assay [4], in assay [5], in [7] and in assay [8]. The Potency result in assay [3] and in [9] was “inactive” in each case.
On to `CCOc1ccccc1OCCN[C@H](C)Cc1ccc(OC)c(S(N)(=O)=O)c1`, for which the compound was classed as inactive in [1], in assay [2], in [4], in assay [5], in assay [7] and in [8]. Further, the Potency entry in assay [3] and in assay [6] was “inactive” each time. For the same compound, in assay [9], the Potency was 26.6 µM (active). The max activation in assay [10] is -6.48%.
